# DAGLB inh: blocks human DAGLB lipase activity | Q8NCG7 | HEK293T DAGLB membrane lysate, EnzChek fluorogenic substrate | inhibition, % at 5.17 µM | 340,000 tested, 0.059% active; in the data active means inhibition above about 34%;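 further: 0% = enzyme with vehicle and 100% = wells lacking enzyme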
# Target sequence (Q8NCG7 whole entry, looked up): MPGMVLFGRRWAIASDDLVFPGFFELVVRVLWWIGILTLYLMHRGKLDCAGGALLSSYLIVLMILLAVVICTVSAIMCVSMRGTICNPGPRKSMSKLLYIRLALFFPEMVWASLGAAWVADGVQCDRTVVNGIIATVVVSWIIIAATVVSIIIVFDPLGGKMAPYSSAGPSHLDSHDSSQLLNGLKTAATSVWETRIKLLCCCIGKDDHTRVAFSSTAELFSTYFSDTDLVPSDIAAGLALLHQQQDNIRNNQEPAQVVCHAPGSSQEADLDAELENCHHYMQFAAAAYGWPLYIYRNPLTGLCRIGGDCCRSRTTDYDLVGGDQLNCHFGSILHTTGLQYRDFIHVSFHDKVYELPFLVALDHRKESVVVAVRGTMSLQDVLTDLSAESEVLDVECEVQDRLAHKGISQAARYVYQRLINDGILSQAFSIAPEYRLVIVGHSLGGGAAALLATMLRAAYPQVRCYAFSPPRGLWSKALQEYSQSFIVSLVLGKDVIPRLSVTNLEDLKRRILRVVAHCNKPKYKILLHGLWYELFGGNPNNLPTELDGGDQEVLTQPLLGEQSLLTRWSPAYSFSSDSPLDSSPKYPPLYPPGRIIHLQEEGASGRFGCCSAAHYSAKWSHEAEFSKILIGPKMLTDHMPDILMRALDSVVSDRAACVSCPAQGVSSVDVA
# ANO1 block: mouse TMEM16A channel inhibition, primary screen. Q8BHY3. HEK293 TMEM16A/YFP iodide influx fluorescence, ionomycin. normalized B-score (activity score, 25-100; higher = stronger inhibition) at 10 µM. 310,000 tested, 1.2% active;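 active means ratio plate-corrected score three or more library SD toward inhibition, starting fluorescence score within five deviations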;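 further: score derived from kinetic fluorescence span divided by baseline fluorescence per well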
# ABCB6 inh 2: blocks the human ABCB6 transporter | fluorescence ratio to DMSO, % at 10 µM | 360,000 tested, 0.19% active | Q9NP58 | AID 602162 | K562-ABCB6 porphyrin accumulation, flow cytometry, 1 h; hits give low values;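 active means fluorescence ratio to DMSO below 75%, the collection mean minus 3 SD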;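 further: signal is porphyrin accumulated inside mitochondria; 100% equals median channel fluorescence of DMSO control wells; lower ratio means ABCB6 inhibition with less porphyrin fluorescence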
# hiPSC survival: enhancers of human iPSC single-cell survival; hiPSC single-cell survival, ATPlite luminescence; 100% = ROCK inhibitor wells, 0% = DMSO; survival enhancement, % at 20 µM; 360,000 tested, 0.044% active; AID 602274; in the data active means survival enhancement above about 18%;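 further: cells exposed to compounds for 16 hours before the ATP read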
# ANO1 activ: activates or potentiates the mouse TMEM16A chloride channel; Q8BHY3; HEK293 TMEM16A/YFP-H148Q/I152L, iodide quench fluorescence; hits give low values; B-score at 10 µM; 340,000 tested, 0.3% active; AID 623877;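 active means fluorescence-ratio B-score plate-corrected deviation score at least 3 library SD below zero, with starting fluorescence score within 5 deviations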;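 further: channel opened by trigger with iodide after compound preincubation; score built on the fluorescence ratio of max minus min over baseline; more negative score means more quench and so TMEM16A activation or potentiation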
# An asterisk follows results filed as active; i = inactive; · = no result shown. Most compounds without a hit are left out; they make up all but 1.5% or so of the library.
SMILES,DAGLB inh,ANO1 block,ABCB6 inh 2,hiPSC survival,ANO1 activ
CCC(Sc1ccc2nnc(-c3cccnc3)n2n1)C(=O)O (stereo unspecified),-2,i,92,23*,i
O=C(NC1CCC1)C1CCC(=O)N(Cc2ccccc2F)C1 (stereo unspecified),-2,i,95,0,i
CCCCC(CC)C(=O)Oc1ccc(O)c(C(C)(C)C)c1 (stereo unspecified),-21,25*,96,-1,i
CCCCNC(=O)C1(C)CCCCN1C(=O)c1cccc(OC(F)(F)F)c1 (stereo unspecified),·,·,89,0,·
COc1ccc(S(=O)(=O)NC(=O)C2(C)CCN2C(=O)Cc2ccc(-c3ccccc3)cc2)cc1 (stereo unspecified),·,·,98,0,·
CCCCNc1cccc2c1S(=O)(=O)N(CCCC)CC(COCc1ccccc1)O2 (stereo unspecified),-17,·,96,2,·
O=C(NCc1ccco1)C1CCN(C(=O)c2cc3sccc3n2Cc2ccc(Cl)cc2)CC1,0,100*,97,-1,i
Clc1nc(Nc2ccc(N3CCOCC3)cc2)c2ccccc2n1,1,i,97,0,i
O=c1c2c([nH]c3ccccc13)CCCCC2,0,i,100,0,i
CCc1ccccc1N(CC)C(=O)c1cn(C)c(=O)c2cc(OC)c(OC)cc12,3,i,146,-2,i
CCCCn1c(=O)nc2n(-c3ccccc3C)c3ccccc3cc-2c1=O,-1,25*,99,-1,i
O=C(Nc1ccc(C(O)(C(F)(F)F)C(F)(F)F)cc1)c1ccc(Cl)c([N+](=O)[O-])c1,-3,100*,102,-1,i
CN(CC(=O)Nc1cccc(F)c1)C(=O)/C=C/c1cc(Br)ccc1OC(F)F,-1,i,101,0,i
Cc1ccc(-c2nc3ccc(Cl)cn3c2Cc2cccc(F)c2)cc1,·,·,95,-1,·
COc1ccc(C(=O)Nc2ccc(C)cn2)c(OC)c1,-4,100*,95,-3,i
O=C(CSc1nc2ccccc2o1)N1CCOCC1,-1,i,98,0,i
Cn1cncc1C#Cc1ccc2cc(C(C)(C)O)oc(=O)c2c1,1,·,100,1,-11*
O=C1c2ccccc2C(=O)C1c1ccnc2ccccc12,-3,i,99,-6,i
Cc1ccc(-c2nc(CSCC(=O)N3CCN(c4ccccn4)CC3)c(C)o2)cc1,-3,25*,93,2,i
Clc1ccccc1-c1nnc2sc(-c3ccccn3)nn12,0,·,96,8,i
CCN1C(=O)[C@H]2[C@@H](c3ccc(-c4cccc(Cl)c4)cc3)N[C@@](Cc3ccccc3)(C(=O)OC)[C@H]2C1=O,-6,i,93,-2,i
Cc1ccc(S(=O)(=O)CCc2nnc(NC(=O)c3cnccn3)s2)cc1,1,i,98,-2,i
c1ccc(-c2oc3ncnc(NCCCn4ccnc4)c3c2-c2ccccc2)cc1,0,100*,104,-1,i
Cc1cc(Br)ccc1NC(=S)Nc1cccc([N+](=O)[O-])c1,1,100*,100,-1,i
Cc1ccc(SCc2c(C#N)c3ccccc3n2C)cc1,-8,25*,92,-3,i
SMILES,DAGLB inh,ANO1 block,ABCB6 inh 2,hiPSC survival,ANO1 activ
CCN(C(=O)c1ccc(C(C)(C)C)cc1)c1nnc(Cn2nnc3ccccc32)s1,-6,100*,99,-4,i
Cc1c(C)c2ccc(OS(C)(=O)=O)c(C)c2oc1=O,1,i,69*,-2,i
CCC1CCCCN1S(=O)(=O)c1ccc(C(=O)Nc2nnc(-c3cccs3)o2)cc1 (stereo unspecified),5,25*,89,0,i
COc1ccc(N2CCN(C(=O)c3ccc(C)c(NC(=O)C4=C(C)OCCS4)c3)CC2)cc1,-1,i,93,0,i
Cc1ccc(N2CCN(c3ccc(C)cc3)C2c2cccnc2)cc1,-9,25*,95,-2,i
COCC(C)n1c(C)cc(C(=O)COC(=O)c2cccn2C)c1C (stereo unspecified),-2,·,96,1,i
CCOC(=O)C1=CCC(c2ccccc2C)N(S(=O)(=O)c2ccc(C)cc2)C1 (stereo unspecified),·,·,98,-1,·
COc1ccc(N=Cc2c(O)n(-c3ccc(OC)cc3)c(=O)c3ccccc23)cc1,-3,i,89,-4,i
Cc1ccc(S(=O)(=O)N2[C@@H](c3ccccc3F)C(C(=O)O)=CC[C@H]2c2ccc(Cl)c(Cl)c2)cc1,3,100*,100,-3,i
CCN(Cc1cc2ccccc2[nH]c1=O)C(=O)C(C)C,-2,i,150,-3,-4.8*
Cc1ccc(C(OCC(O)CNCc2ccc(F)cc2)c2ccccc2)cc1 (stereo unspecified),-7,i,101,0,i
COc1ccc(C(=O)NCC(C)NC(=O)c2ccc(OC)cc2)cc1 (stereo unspecified),0,i,100,-1,i
CC(C)(C)c1ccc(OCC(=O)NNC(=O)CCc2ccccc2)cc1,-1,i,103,4,i
CCN(CC)CCC(c1ccc(OC)cc1)c1c(O)cc(OC)cc1OC (stereo unspecified),-2,i,101,-4,i
CCOC(=O)C1CCN(S(=O)(=O)c2cccc(-c3cn4ccccc4n3)c2)CC1,-1,25*,96,-1,i
Cc1cccc(N2CC(C(=O)NCC3COc4ccccc4O3)CC2=O)c1C (stereo unspecified),-1,·,102,-1,i
O=[N+]([O-])c1cccc(S(=O)(=O)Nc2nc3ccccc3nc2Nc2cccc(S(=O)(=O)N3CCCCC3)c2)c1,2,·,107,2,-5.3*
COc1ccc(S(=O)(=O)N2CCCCCC2)cc1C(=O)N(C)Cc1ccc(Cl)cc1Cl,-5,i,94,0,-22*
COc1ccc(C2NC(c3ccc(OC)cc3OC)C(C)C(=O)C2C)c(OC)c1 (stereo unspecified),-2,i,96,0,-5.9*
N#Cc1ccc(C2=NC(C(F)(F)F)(C(F)(F)F)c3c(n(Cc4ccco4)c(=O)[nH]c3=O)N2)cc1,10,100*,92,4,i
O=c1[nH][nH]cc1C=Nc1ccccc1O,-5,i,68*,0,i
CCOC(=O)c1sc2nc(CSc3ccccc3)nc(N3CCC(C(N)=O)CC3)c2c1C,-2,i,97,-3,-5.8*
O=C(C1CCCCC1)N1CCC(c2nc3c(nnn3Cc3ccccc3Cl)c(=O)[nH]2)CC1,3,·,100,-1,i
CN(Cc1cccs1)C(=O)CCc1c[nH]c2ccccc12,-2,i,92,0,i
O=[N+]([O-])c1ccc(Sc2cccc[n+]2[O-])c2nonc12,1,·,120,0,-4.9*

# Compound activity deposited in PubChem by several laboratories.
